NRP1-CendR mod: modulators of CendR peptide binding to human neuropilin-1 | O14786 | FAM-RPARPAR peptide binding to NRP-1, fluorescence polarization | inhibition, % at 25 µM | 360,000 tested, 0.85% active;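 active = inhibition or corrected inhibition above about 18%, plus a signal ratio from 0.5 to 1.5, limit read from the data, passing the limit was not always enough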
HNF4A DNA FP: change in binding of human HNF4 alpha to DNA. 360,000 tested, 0.3% active. P41235. HNF4a-FITC DNA binding, fluorescence polarization, 1 h. activity change, % at 10 µM. AID 1224865; in the data active = activity change above about 30%, passing the limit was not always enough
Target sequence (P41235 whole entry, looked up): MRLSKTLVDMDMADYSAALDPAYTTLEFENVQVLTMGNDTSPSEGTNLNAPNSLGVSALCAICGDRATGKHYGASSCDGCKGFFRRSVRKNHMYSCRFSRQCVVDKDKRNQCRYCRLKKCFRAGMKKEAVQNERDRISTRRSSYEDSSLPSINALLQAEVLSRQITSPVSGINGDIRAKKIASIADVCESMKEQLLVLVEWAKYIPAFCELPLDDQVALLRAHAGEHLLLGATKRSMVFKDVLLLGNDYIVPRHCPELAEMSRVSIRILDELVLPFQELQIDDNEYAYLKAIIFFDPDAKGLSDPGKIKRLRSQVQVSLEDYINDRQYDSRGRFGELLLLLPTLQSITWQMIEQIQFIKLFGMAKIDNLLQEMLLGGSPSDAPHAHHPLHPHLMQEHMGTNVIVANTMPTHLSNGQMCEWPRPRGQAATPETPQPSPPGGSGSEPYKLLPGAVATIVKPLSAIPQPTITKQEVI
TPT1 inh: inhibitors of Candida albicans tRNA 2'-phosphotransferase TPT1. recombinant caTPT1, FP RNA substrate dephosphorylation. inhibition, % at 5 µM. 300,000 tested, 0.81% active. AID 1962;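 active = inhibition above the mean of all tested compounds plus 3 SD, set per screening campaign, cut at about 24% in these data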;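 also: plate controls were DMSO alone for no effect and ferristatin control at 100 nM for full effect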
PHOSPHO1 block: blocks human PHOSPHO1 phosphatase activity. AID 1565. Q8TCT1. 290,000 tested, 1.1% active. recombinant PHOSPHO1, absorbance phosphatase assay. inhibition, % at 13.3 µM; in the data active = inhibition above about 60%
CTSL1 counter: cathepsin L1 inhibition, PFM18AAP counter-screen; recombinant F. hepatica cathepsin L1, Z-Leu-Arg-MCA fluorescence; inhibition, % at 5.96 µM; AID 1906; 300,000 tested, 0.49% active;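 active = inhibition above the mean of all tested compounds plus 3 SD, set per screening campaign, cut at about 17% in these data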;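 also: 0% = plate median of test compound wells and 100% = 1 µM Z-Phe-Ala-diazomethylketone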
Rpn11 block: Rpn11 (human) deubiquitinase inhibition. human 26S proteasome, Ub4-pepOG fluorescence polarization; 20S core pre-blocked with epoxomicin. inhibition, % at 20 µM. 360,000 tested, 0.59% active. AID 588493;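 active = inhibition at 20 µM, scaled to each plate's controls, above about 33%, limit read from the data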
Starred values were filed as active, the others as inactive; · = not tested or not shown. Sampled rows, rich in hits. Any-hit rate of the full collection: about 3.3%.

SMILES	NRP1-CendR mod	HNF4A DNA FP	TPT1 inh	PHOSPHO1 block	CTSL1 counter	Rpn11 block
CCOC(=O)c1c(C)[nH]c2cc(Br)c(O)cc12	-2	4	1	-23	2	6
COCCN=C1Sc2nc3cc(C)c(C)cc3cc2CN1Cc1cccs1	-1	-3	-4	-8	5	3
COc1ccccc1NS(=O)(=O)c1cc(NC(=O)c2ccc3c(c2)OCCO3)ccc1C	30*	-3	-3	-7	-2	5
Cc1nnc(NC(=O)c2ccc(S(=O)(=O)N3CC(C)OC(C)C3)cc2)o1 (centres undefined)	12	1	-5	24	2	3
CCOc1cc(N2CCOCC2)c(OCC)cc1NC(=O)COC(=O)[C@@H]1CCCN1S(=O)(=O)c1ccccc1F	-6	-4	8	-18	80*	-5
O=C(NCC(=O)N(CC1CCCO1)C(C(=O)NC1CCCCC1)c1cccnc1)c1cccs1 (centres undefined)	6	1	-1	28	1	-2
Cc1cccc(C)c1NC(=O)C1CCCN1S(=O)(=O)c1ccc(-c2ccc(=O)[nH]n2)s1 (centres undefined)	3	5	2	44	28*	-11
CCCCN(C)C1=CC2=CC(=C(C#N)C#N)CCC2CC1 (centres undefined)	138	-98	3	-19	1	·
Cc1ccc(NS(=O)(=O)c2cccc(C(=O)Nc3c(C)n(C)n(-c4ccccc4)c3=O)c2)cc1	·	·	1	0	4	·
Cc1ccccc1CC(=O)Nc1ccc2c(c1)c(=O)n(C)n2-c1ccccc1F	-2	6	·	·	·	6
CCN1/C(=C/c2ccc3ccccc3[n+]2CC)C=Cc2ccccc21	-66	44*	18	9	5	21
Cc1ccccc1Nc1nc(N)nc(COC(=O)c2c(C)noc2C)n1	5	10	·	·	·	-2
Cc1nc(SCC(=O)c2ccccc2)n[nH]1	-1	-2	2	98*	-1	0
COc1cc(NC(=O)c2cccc(NC3=NC4CS(=O)(=O)CC4S3)c2)cc(OC)c1OC (centres undefined)	-10	9	9	23	4	10
Cn1nc(C(C)(C)C)cc1N1C(=O)CCC1(C)C(=O)Nc1ccc2ccccc2c1 (centres undefined)	24*	2	·	·	·	-11
C/C(=N\NS(=O)(=O)c1ccc(C)c([N+](=O)[O-])c1)c1cc2ccccc2o1	-9	1	1	79*	0	1
CCOC(=O)c1c(C)[n+]([O-])c2ccc3c(non3O)c12	3	3	-2	16	-1	-2
OC(COCc1ccccc1F)CN1CCCCC1 (centres undefined)	-2	-1	-3	·	4	-4
Cc1ccc(-n2nc3c(c2NC(=O)C(C)(C)C)CSC3)c(C)c1	13	-1	-2	88*	-2	0
O=C(Nc1cc(S(=O)(=O)N2CCOCC2)ccc1N1CCOCC1)C1CCCO1 (centres undefined)	-21	1	-1	20	2	-5
Cc1cc(C(=O)NN)c2cc(Br)ccc2n1	4	4	1	10	-3	4
Cc1ccc(Nc2nc3c(s2)CCC3)c(C)c1	7	11	2	-8	0	8
Cc1cnc(C(=O)OCC(=O)N2CCC(C)CC2)cn1	23*	0	·	·	·	-3
Cc1noc(C)c1Cc1ccc(O)cc1	3	-4	1	26	1	8
O=C1Nc2ccccc2N(O)N1c1ccc(Cl)cc1	-3	-6	0	8	4	2
SMILES	NRP1-CendR mod	HNF4A DNA FP	TPT1 inh	PHOSPHO1 block	CTSL1 counter	Rpn11 block
CCC1CCCCN1CCNS(=O)(=O)c1ccc2c(c1)oc(=O)n2C (centres undefined)	5	-4	1	-14	-3	5
Cc1ccnc(NC(=O)c2ccc(S(=O)(=O)c3ccccc3)cc2)c1	-2	2	-2	61*	1	-12
Cc1ccc(S(=O)(=O)NCC(=O)OCCOc2cccc(Cl)c2)cc1	-4	0	·	·	·	-5
CCOc1cc(N2CCOCC2)c(OCC)cc1NC(=O)CSc1nc(N)cc(=O)[nH]1	15	-2	·	·	·	-2
COc1ccc2c(=O)c(-c3ccc4c(c3)OCO4)coc2c1	11	-3	0	4	-5	1
Cc1ccc(NC(=O)Cc2nnc(SCC(=O)c3ccc(Br)cc3)n2C)cc1Cl	·	·	-6	78*	-6	·
CCOC(=O)c1sc(=NC(=O)c2c(F)cccc2F)n(C)c1C	6	2	0	32	18*	-7
Cc1ccccc1N(CC(=O)N1CCCCCC1)S(C)(=O)=O	-7	-4	-2	·	3	3
CCc1n[nH]c(=S)n1/N=C/c1ccc(N(C)c2ccccc2)cc1	8	0	1	46	6	8
N#Cc1c(N)sc(=S)c2c1CCCC2	-13	-13	-68	99*	6	-5
COc1ccccc1NC(=S)N(Cc1ccco1)Cc1cc2cccc(C)c2[nH]c1=O	40*	-4	2	-15	-5	3
O=C(CCC(=O)Nc1ccccc1Cl)NN=C1CCCC1	22*	-1	·	12	·	-23
Cc1ccc(NC(=S)Nc2cccc3ccccc23)cc1	28*	3	1	48	-3	-25
CCC1S/C(=C(\C#N)C(=O)NCc2ccco2)N(c2ccc(F)cc2)C1=O (centres undefined)	-9	1	2	76*	3	-5
C=CCN(CC=C)Cc1c(C)[nH]c2ccc(C(=O)OCC)cc2c1=O	-12	5	2	-3	20*	1
COc1ccc(-n2c(=S)[nH]c3cc(C(=O)NCCCN4CCOCC4)ccc3c2=O)cc1	5	-2	1	20	0	8
Oc1ccc(-n2cccc2/C=N/n2cnnc2)cc1	-2	8	9	33	0	9
CCOc1ccc(C(=S)NC2CCCCC2)cc1OC	-9	2	3	81*	5	-3
O=C(N/N=C\c1cn(-c2ccccc2)nc1-c1ccccc1)c1ccc2c(c1)OCO2	-5	0	-1	9	4	-1
COc1ccc(C(=O)/C(C#N)=N/Nc2ccccc2[N+](=O)[O-])cc1	-2	2	5	-5	8	-7
